# ± gives the standard deviation.
# Tests used:
# [1] = test system: MILI (PIWIL2) piRISC loaded with L1MC piRNA (26 nt); assay: pre-steady-state target cleavage rate (min^-1); guide: L1MC piRNA 5'p-UAACUAAAUACUAUGCAAGCUGUAGG; higher = faster piRNA-guided slicing of the target; conditions: auxiliary factor: 500 nM mouse GTSF1;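 note: 1 nM active piRISC with 0.1 nM target library at 33 °C single turnover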
# In short: (§1)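 For Cleave-'n-Seq, a transcribed, DNA-blocked target RNA library […] met 1 nM active affinity-purified piRISC with one synthetic guide at 33 °C for 0–8 or 0–960 min in HEPES–potassium acetate buffer, with or without 500 nM GTSF1 partner protein. Uncleaved targets were sequenced and normalised to depth and weakly complementary targets, with three trials pooled and k3 capped at 0.0001 min^-1. A burst-and-steady-state fit supplied the pre-steady-state cleavage rate.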
# [2] = test system: EfPiwi piRISC loaded with L1MC piRNA (26 nt); assay: pre-steady-state target cleavage rate (min^-1); auxiliary factor: 500 nM Ephydatia muelleri Gtsf1; guide: L1MC piRNA 5'p-UAACUAAAUACUAUGCAAGCUGUAGG; MIWI and MILI are mouse PIWI proteins and EfPiwi is from a freshwater sponge; tags in brackets are library labels; higher = faster piRNA-guided slicing of the target
# In short: as §1
Sequence,pre-steady-state target cleavage rate [1],pre-steady-state target cleavage rate [2]
UCCUGGAUGAGCUUGCAUAGUAUUUAGUCUA,0.0419 ± 0.013,0.00413 ± 0.0026
UCCUGGUACAGCUUGCAUUGUAUUUUGUUA,0.0604 ± 0.018,0.00266 ± 0.0026
UCCUGGAUCAGCUUGCAUAGUAAUUACUUA,0.0264 ± 0.0065,0.00233 ± 0.0022
UCCUGCUACAGCUUGCAUAGAAUUUAGAAA,0.0373 ± 0.015,0.00251 ± 0.0016
UCCUGGAACAGCAUCCAUAGUAUUUAGUUA,0.195 ± 0.045,0.0025 ± 0.0021
UCCUGCUACAGCUUGCAUAGUAUUUUCAUA,0.151 ± 0.044,0.00529 ± 0.0027
UCCUCCUACAGCUUGCAAAGAAUUUAGUUA,0.0165 ± 0.0051,0.0033 ± 0.0027
UCCUGGAUCAGCUUGCAUAGUAUUUUCAUA,0.0451 ± 0.011,0.00263 ± 0.0022
UCCUCCUAGUGCUUGCAUAGUAUUUAGUAA,0.114 ± 0.019,0.00468 ± 0.002
UCCUGGUACAGCUUGCAUAGUAUUAUCUAA,0.0327 ± 0.012,0.00312 ± 0.0027
UCCUCCUAGAGCUUGCAUAGUAUUAAGUUA,0.279 ± 0.035,0.00604 ± 0.0026
UCCUCCUUGAGCUUGCAUAGUAUUUUCAAA,0.0637 ± 0.016,0.00265 ± 0.0021
UCCUGGAACAGCUUGCAUAGUAUUAAGAAA,0.154 ± 0.045,0.00313 ± 0.0019
UCCUGCUACAGCUUGCAUAGAAAUUAGUUA,0.059 ± 0.015,0.0026 ± 0.0021
UCCUCCAUCAGCUUGCAUAGUAUUUUCAAA,0.0846 ± 0.02,0.00384 ± 0.0024
UCCUGGAUCAGCUUGGAUAGUAUUUUGUUA,0.117 ± 0.021,0.00346 ± 0.0027
UCCUCCUACAGCUUGCAUAGUAUUUAGGUA,0.152 ± 0.045,0.00476 ± 0.0017
UCCUGGAUGAGCUUGCAUAGUAUUUAUUUA,0.0843 ± 0.024,0.00435 ± 0.0029
UCCUGCUACAGCUUGCAUAGUAUUUUGAUA,0.142 ± 0.037,0.00307 ± 0.0023
UCCUGGAACAGGUUGCAUAGUAUUUAGAAA,0.163 ± 0.026,0.00261 ± 0.0017

Sequence,pre-steady-state target cleavage rate [1],pre-steady-state target cleavage rate [2]
UCCUGCUACUGCUUCCAUAGUAUUUAGUUA,0.0453 ± 0.014,0.00205 ± 0.0016
UCCUGCUACAGCUUGCAUAGUUUUUAGAAA,0.0163 ± 0.0061,0.00343 ± 0.0019
UCCUGCUACAGCUUGCAUAGUAUAUUGUUA,0.187 ± 0.036,0.00351 ± 0.0021
UCCUCCUACAGCUUGCAUAGUAAAAAGAAA,0.075 ± 0.02,0.00287 ± 0.0026
UCCUCCUACAGCUUGCAUACUAUUAAGUUA,0.0631 ± 0.019,0.00391 ± 0.0027
UCCUGGAACUGCUUCCAUAGUAUUUAGUUA,0.074 ± 0.022,0.00266 ± 0.0013
UCCUGGAACAGCUUGCAUAGUAUUAAGUAA,0.0909 ± 0.024,0.00572 ± 0.0023
UCCUGGAUGAGCUUGCAUAGUAAUUAGAUA,0.0197 ± 0.0088,0.00341 ± 0.0028
UCCUCCUACACCUUGCAUAGUAUUUAGAUA,0.161 ± 0.044,0.004 ± 0.0023
UCCUGGAACAGCUUGCGAUAGUAUUUAGUUA,0.00418 ± 0.0033,0.00523 ± 0.0018
UCCUCCUACAGCUUGGAUAGUAUUUAGAUA,0.139 ± 0.019,0.00474 ± 0.0018
UCCUCCUACAGCUUCCAUUGUAUUUAGUUA,0.0834 ± 0.015,0.00393 ± 0.0019
UCCUGGAACAGCUUGCAUAGUAAUUAGAUA,0.0936 ± 0.022,0.00318 ± 0.0015
UCCUCCUACAGCUUGCAUAGUAUUUACUAA,0.114 ± 0.027,0.00569 ± 0.003
UCCUGGAACAGCUUGCAUAGUUUUUAGAAA,0.0191 ± 0.007,0.00413 ± 0.0021
UCCUGCUUGUGCUUGCAUAGUAUUUAGAAA,0.0115 ± 0.0056,0.00373 ± 0.0022
UCCUCCUACAGCUUGCAUAUAUUUAGUUA,0.0398 ± 0.0083,0.00725 ± 0.0034
UCCUGGAUCUGCUUCCAUAGUAUUUAGUUA,0.0239 ± 0.0067,0.00326 ± 0.0022
UCCUCCUACAGCUAGCAUAGUAUUUAGAAA,0.113 ± 0.021,0.00378 ± 0.0016
UCCUGCUACAGCUUGCAUAGUAUAAUGAAA,0.0499 ± 0.018,0.00473 ± 0.0032

Sequence,pre-steady-state target cleavage rate [1],pre-steady-state target cleavage rate [2]
UCCUGGAACAGCUUGCAUAGUAUUUAAUUA,0.102 ± 0.021,0.00345 ± 0.0024
UCCUGGUACUGCUUGCAUAGUAUUUACAAA,0.00977 ± 0.0049,0.00278 ± 0.0027
UCCUGGAUCAGCUUGCAUAGAAUUUAGAUA,0.0147 ± 0.0059,0.0036 ± 0.0019
UCCUCCUACAGCUUGCAUAGUUUUUUGUUA,0.0587 ± 0.013,0.00441 ± 0.0026
UCCUGCUACAGCUUGCAUAGUUUUUUGUUA,0.112 ± 0.028,0.00384 ± 0.0021
UCCUCCUACAGCUUGCAUAGUUUUUUCAAA,0.0513 ± 0.014,0.00481 ± 0.0034
UCCUCCUACAGCAUCCAUAGUAUUUAGUUA,0.175 ± 0.042,0.00359 ± 0.0017
UCCUCCUACAGCUUGCAUAGUUUAUAGUUA,0.0469 ± 0.011,0.00613 ± 0.0033
UCCUGCUUGAGCUUGCAUAGUAUUUACAAA,0.0564 ± 0.017,0.00279 ± 0.0023
UCCUCCUACAGCUUGCAUAGUAAAAAGUUA,0.0965 ± 0.016,0.00301 ± 0.0021
UCCUCCUACAGCUUGCAUAGUAUAAUGUAA,0.046 ± 0.014,0.00413 ± 0.0027
UCCUGCUACAGCUAGCAUAGUAUUUACUUA,0.351 ± 0.051,0.00364 ± 0.0025
UCCUCCUACAGCUUGGUUAGUAUUUAGAAA,0.081 ± 0.016,0.00231 ± 0.0022
UCCUGCUACAGCUUGGAUAGUAUUUAGAUA,0.0476 ± 0.016,0.00339 ± 0.001
UCCUGCUUCAGCUUGCAUAGAAUUUAGUUA,0.0587 ± 0.011,0.00544 ± 0.0015
UCCUCCUACAGCUUGCAUAGUAUAUACUUA,0.0976 ± 0.028,0.00304 ± 0.0025
UCCUGGAUGAGCUUGCCAUAGUAUUUAGUUA,0.0808 ± 0.016,0.0035 ± 0.0026
UCCUCCUACAGCUUGCUUAGAAUUUAGUUA,0.0487 ± 0.011,0.00419 ± 0.002
UCCUGCUAAAGCUUGCAUAGUAUUUAGUUA,0.177 ± 0.035,0.00411 ± 0.0014
UCCUCCUACUGCUUCCAUAGUAUUUAGUUA,0.0403 ± 0.0098,0.0043 ± 0.0018

# — the supplement of paper PMC10338343
